Source: PubChem BioAssay (several laboratories)
NLRP3 yeast inh: NALP3 inflammasome inhibitors in reconstituted yeast, primary screen, luminescence, uHTS; Yeast reconstituted NLRP3/ASC/caspase-1, beta-gal luminescence, 24 h; inhibition, % at 10 µM; 330,000 tested, 0.39% active; AID 2825, 2010;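 active = inhibition of 50% or more; inactive = inhibition below 50%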
tim23-1 inh: growth inhibitors of tim23-1 mutant yeast, primary screen, luminescence, uHTS | S. cerevisiae tim23-1 growth, BacTiter-Glo luminescence, 24 h | inhibition, % at 20 µM | 330,000 tested, 1.3% active;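 active = growth inhibition of the mutant yeast at or above 50%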;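 note: temperature-sensitive mutant grown at 25 °C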
SKKanGAS inh: S. pyogenes SKKanGAS growth inhibitors in kanamycin, primary screen, streptokinase expression inhibitor project, SKKanGAS strain, BacTiter-Glo luminescence; inhibition, % at 7.5 µM; 6 h; 300,000 tested, 1.3% active;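 active = mean replicate score, as percent of positive control median, at least 50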;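 note: strain carries kanamycin resistance gene driven by streptokinase promoter and grows in 40 µg/ml kanamycin; loss of luminescence reflects streptokinase promoter inhibition or plain growth inhibition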
tim10-1 inh: growth inhibitors of tim10-1 mutant yeast, primary screen, luminescence, uHTS; S. cerevisiae tim10-1 ts strain growth, BacTiter-Glo, 24 h; 330,000 tested, 2.2% active; inhibition, % at 20 µM;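 active = inhibition of at least 40%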;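 note: mutant grown at 25 °C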
TIM10 inh: growth inhibitors of isogenic TIM10 control yeast, primary screen, counter-screen for tim10-1 yeast inhibitor project, luminescence, uHTS; S. cerevisiae TIM10 strain growth, BacTiter-Glo luminescence, 24 h; 330,000 tested, 1.4% active; AID 463195, 2010; inhibition, % at 10 µM;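 active = inhibition of 40% or more at the single tested concentration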;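 note: wild-type TIM10 isogenic control strain grown at permissive 25 °C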
PfHsp90 set2: growth inhibition of PfHsp90-expressing yeast, primary screen, antimalarial PfHsp90 inhibitor project, S. cerevisiae, BacTiter-Glo luminescence, single point, set 2. 310,000 tested, 0.32% active. AID 504621, 2011. inhibition, % at 9.4 µM. BacTiter-Glo ATP, 48 h; yeast lacking PDR1 and PDR3 efflux regulators;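 active = every replicate shows inhibition above about 80%, whatever the replicate mean, limit read from the data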
Large screens that a line does not name were inactive. Hits are enriched below; roughly 4.6% of the tested compounds scored in any of these assays.

CC(C)C1OC2c3cccc4cccc(c34)C2N1c1ccccc1 (centres undefined)	SKKanGAS inh 80
O=[N+]([O-])c1ccc(O)c(/C=N/Nc2ccc(Cl)nn2)c1	SKKanGAS inh 102
COc1ccc(C(C)(C)C)cc1NC(=O)CN1C(=O)C(=O)N(Cc2ccco2)C1=O	none (no result: SKKanGAS inh, PfHsp90 set2)
Cc1c(NC(=O)Nc2cc(Cl)ccc2Cl)c(=O)n(-c2ccccc2)n1C	none
CC1Oc2cc3oc4c(O)c5c(cc4c(=O)c3c(O)c2C1(C)C)C=CC(C)(C)O5 (centres undefined)	SKKanGAS inh 70 (no result: PfHsp90 set2)
COc1ccccc1CN1CN(S(=O)(=O)c2ccccc2)c2nc3ccccc3nc21	SKKanGAS inh 50
CCOC(=O)c1ccc(NC(=S)Nc2cccc(N)n2)cc1	SKKanGAS inh 58
COc1ccc(-n2c(=S)[nH]c3cc(C(=O)Nc4ccc(C)c(F)c4)ccc3c2=O)c(OC)c1	SKKanGAS inh 76.1
Cc1cc(NCCCO)n2nc(-c3cccs3)cc2n1	none
Cc1nn(-c2ccccc2)c(C)c1/C=N/NC(=O)c1cc(-c2ccccc2)n[nH]1	none (no result: PfHsp90 set2)
CC(C)(O)CCc1c(-c2ccc(O)cc2O)oc2c3c(cc(O)c2c1=O)OC(C)(C)C=C3	none
O=C(NC(=S)N1CCN(c2ccc(Cl)cc2[N+](=O)[O-])CC1)c1cccs1	SKKanGAS inh 71 (no result: NLRP3 yeast inh, tim23-1 inh, tim10-1 inh, TIM10 inh)
FC(F)(F)c1cc(-c2ccccn2)nc2cc(-c3ccccc3)nn12	none
Oc1cccc(-c2nc3ccc4ccccc4c3c3c2CCC3)c1	SKKanGAS inh 63.1, PfHsp90 set2 inconclusive
O=C(COC(=O)c1ccc2ccccc2c1O)Nc1ccccc1	none (no result: SKKanGAS inh, PfHsp90 set2)
O=C(NNc1c2ccccc2nc2ccccc12)c1ccc(O)cc1O	SKKanGAS inh 51.5
Cc1ccn2c(NC3CCCC3)c(-c3ccccn3)nc2c1	SKKanGAS inh 91
Cc1cc(Nc2n[nH]c(N)c2C#N)ccc1F	none
O=C(c1cccs1)N1N=C(c2ccccc2)CC1c1ccccc1 (centres undefined)	SKKanGAS inh 57.1
NNC(=O)c1cccc(COc2ccc(Br)cc2)c1	none
CC(C)(O)C#Cc1ccc(C(=O)N2CCN(c3ccc(F)cc3)CC2)cc1	none
CCOC(=O)c1sc2nccc(N(C)C)c2c1N=CNOCc1ccccc1	none
Cn1cccc1/C=N/NC(=O)c1cccc(OC(F)(F)C(F)F)c1	none
CCN(CC)c1ccc(-c2nn3c(-c4ccccc4OC)nnc3s2)cc1	SKKanGAS inh 56
COc1ccc(C(=O)Nc2ccc(OCc3ccccc3)cc2)cc1[N+](=O)[O-]	none (no result: PfHsp90 set2)
COc1ccc(-c2csc(NC(=O)c3ccccc3NS(=O)(=O)c3ccc(F)c(F)c3)n2)cc1	SKKanGAS inh 84.0
CCc1ccccc1N(CC(=O)N1CCc2ccccc2C1)S(C)(=O)=O	none
O=[N+]([O-])c1ccc(Nc2nc(NC3CCCCC3)nc(N3CCCC3)n2)cc1	SKKanGAS inh 82.8
Cc1c(C(=O)N/N=C/c2ccc(Cl)cc2)[nH]c2ccc(Cl)cc12	SKKanGAS inh 55.8
O=C(c1ccc(Cl)cc1)N1CCN(c2ccc(F)cc2)CC1	PfHsp90 set2 102
O=C(NC(Cc1c[nH]c2ccccc12)C(=O)N/N=C/c1cccc2ccccc12)c1cccs1 (centres undefined)	SKKanGAS inh 60.3
Cc1cccc2sc(N(CCCN(C)C)C(=O)c3sc4ccccc4c3Cl)nc12	none (no result: SKKanGAS inh)
O=C(N/N=C/c1cc([N+](=O)[O-])ccc1O)c1cccc2ccccc12	SKKanGAS inh 94
Cc1ccc2c(c1)C(c1ccccc1)CC(=O)O2 (centres undefined)	none
Cc1ccc2nc(-c3cccc(NS(C)(=O)=O)c3)cc(-c3ccccc3)c2c1	PfHsp90 set2 100
O=C(NCc1cccs1)c1cccn2c(=O)c3sccc3nc12	none
CC(C)(C)Nc1nc(NC(C)(C)C)nc(-n2ccnc2)n1	none (no result: SKKanGAS inh)
CC1CC(C)(C)NC(=S)N1CC(=O)NCc1ccc2c(c1)OCO2 (centres undefined)	none (no result: PfHsp90 set2)
Cc1cc(C(=O)Nc2ccccc2C(=O)O)ccc1NC(=O)COc1cccc(C)c1C	SKKanGAS inh 54
COc1cc(OC)c(C(=O)Oc2ccc3c(c2)OCO3)cc1OC	none
Cc1ccc(S(=O)(=O)N(C(=O)c2ccncc2)c2ccc(OC(=O)c3ccncc3)cc2)c(C)c1	PfHsp90 set2 89.2
O=C(Nc1nnc(C2CC2)s1)c1cc(-c2ccccc2)nn1-c1ccccc1	SKKanGAS inh 73.5
CCOC(=O)c1sc(Nc2nc3ccc(OC)cc3s2)cc1C	SKKanGAS inh 49.7
CCOc1ccccc1NC(=O)NNS(=O)(=O)c1cc(C)ccc1C	none
Cc1cccc(CC(=O)N2CCC(n3nccc3NC(=O)C3CC3)CC2)c1	none
Cc1ccc(N(CC(=O)Nc2ccc(Br)c(C)c2)S(=O)(=O)c2c(C)[nH]c(=O)[nH]c2=O)cc1	none
Cc1ccc(C(=O)Nc2ccccc2C(=O)O)cc1NC(=O)COc1c(C)cccc1C	none
COc1ccc2[nH]c(C)c(CCNC(=S)Nc3cccc(C)c3)c2c1	none
Cc1csc2nc(O)c(C(=O)NCC3CCCO3)c(=O)n12 (centres undefined)	none (no result: PfHsp90 set2)
CCn1c(-c2ccccc2)c[nH]c1=S	SKKanGAS inh 72
O=C(NNC(=S)NC(=O)c1ccccc1[N+](=O)[O-])c1ccccc1[N+](=O)[O-]	none
COC(=O)C1(C(C[N+](=O)[O-])c2ccc(C)cc2)C(=O)NCC1c1ccco1 (centres undefined)	SKKanGAS inh 64.4 (no result: PfHsp90 set2)
Cc1nn(Cc2ccc(C(=O)Nc3nc4c(C)cccc4s3)o2)c(C)c1Br	SKKanGAS inh 58
Cn1nnc2cc(C(=O)N3CCN(c4ccccn4)CC3)ccc21	none
COc1ccccc1CNC(=O)Nc1cccs1	none
Cc1[nH]c(N=Nc2ccccc2)nc1N=Nc1ccccc1	SKKanGAS inh inconclusive, PfHsp90 set2 103.9
CN1CCN(CCCNC(=O)c2ccc(/C=C3\Sc4ccccc4N(Cc4ccc(F)cc4)C3=O)cc2)CC1	none (no result: NLRP3 yeast inh, tim23-1 inh, tim10-1 inh, TIM10 inh)
CSc1ncc(CN2CCc3c([nH]c4ccccc34)C2C(C)(C)C)cn1 (centres undefined)	SKKanGAS inh 51.5
O=C(Nc1ccc(F)cc1)Nc1nnc(Cc2ccccc2F)s1	none
Nc1c(S(=O)(=O)c2cccs2)c2nc3ccccc3nc2n1/N=C/c1cccc(O)c1	SKKanGAS inh 72
Oc1ccccc1Oc1c(F)c(F)nc(N2CCCC2)c1F	none
O=C(CSCC(=O)N1CCN(c2ccccc2)CC1)Nc1nc(-c2ccc(Cl)s2)cs1	none
COc1ccc(-c2nc(CSCC(=O)NCCCN3CCCC3=O)c(C)o2)cc1OC	none
